This is a sample that favours compounds with a hit; in the whole collection about 7.4% have one here.
FLuc counter = inhibits or activates purified firefly luciferase, miR-21 counter-screen; 360,000 compounds, 6.9% hits; Potency, µM (series often up to 57.5 µM), inactives show at the top dose activity change, negative = inhibition, hits mostly inhibitors; purified FLuc, Km substrates, luminescence inhibition; P08659;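 also: plate controls were vehicle for no effect and reference inhibitor for full effect; nearly all actives have a fitted effect of over 55% in size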
Target sequence (P08659 whole entry, looked up): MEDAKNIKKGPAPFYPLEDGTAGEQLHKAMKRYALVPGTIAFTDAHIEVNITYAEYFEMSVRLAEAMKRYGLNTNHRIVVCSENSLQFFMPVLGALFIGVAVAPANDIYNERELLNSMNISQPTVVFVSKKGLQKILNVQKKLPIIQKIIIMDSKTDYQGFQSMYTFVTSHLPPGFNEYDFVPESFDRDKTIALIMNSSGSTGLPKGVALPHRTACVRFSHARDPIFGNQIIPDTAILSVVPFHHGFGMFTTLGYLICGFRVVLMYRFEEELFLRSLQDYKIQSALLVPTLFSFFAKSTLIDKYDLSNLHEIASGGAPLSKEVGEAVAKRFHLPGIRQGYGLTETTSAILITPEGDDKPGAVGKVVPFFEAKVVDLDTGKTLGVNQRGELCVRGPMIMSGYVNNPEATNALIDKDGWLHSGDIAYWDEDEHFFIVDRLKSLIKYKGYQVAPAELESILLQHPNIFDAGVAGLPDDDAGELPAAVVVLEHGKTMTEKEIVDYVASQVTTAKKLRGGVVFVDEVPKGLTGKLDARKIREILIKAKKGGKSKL
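Purified P. pyralis luciferase (10nM final) with 10uM D-luciferin and 10uM ATP (Km levels) in 50mM Tris acetate pH 7.5, 10mM Mg acetate, 0.01% Tween-20, 0.05% BSA; qHTS 6-point titration, ~60 µM downward; luminescence read.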
ELG1 genotoxic = genotoxicity induction in ELG1-luciferase HEK293T cells. 330,000 compounds, 1.3% hits. AID 504466. Potency, µM (titrated, usually from 46 µM), inactives show at the highest dose activity change, positive = activation, most hits filed as activators. HEK293T ELG1-luciferase reporter, luminescence, 16 h; also: % of control where 0% means no effect; nearly all actives have a fitted effect of over 60% in size
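Screening used a luciferase reporter fused to human ELG1 in HEK293T cells. Luminescence was read on a CCD plate imager after 16 hr exposure and 30 min ONE-Glo incubation.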
NPC1 prom act = activates the NPC1 promoter | Huh7 NPC1 promoter luciferase reporter, 24 h | Potency, µM (top dose mostly 9.22 µM), inactives show at the top dose activation, hits mostly activators | 320,000 compounds, 2.4% hits | AID 485313; also: % of control where 0% means no effect; nearly all actives have a fitted effect of over 60% in size
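Stably transfected Huh7 (NPC1 promoter→luciferase), 1500 cells/well in Opti-MEM + 10% FBS, 2 h settle, then compound 24 h at 37 °C. Luminescence after 10 min with Amplite reagent.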
Rab9 promoter act = Rab9 promoter activation; Potency, µM (top dose mostly 9.22 µM), inactives show at the top dose activation, negative = inhibition, actives largely listed as activators; Huh7 Rab9 promoter-luciferase reporter, luminescence, 24 h; 320,000 compounds, 2.8% hits; also: % of control where 0% means no effect; nearly all actives have a fitted effect of over 60% in size
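Stable Rab9-luc Huh7, 1500 cells/well, 2 h settle; cmpd in DMSO, 24 h, 37 °C/5% CO2; luciferase reagent 10 min RT; luminescence.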
SMN2 splice enh = increases expression of the SMN2 splice variant | HEK293 SMN2-luciferase splicing reporter, luminescence, 30-36 h | 210,000 compounds, 2.8% hits | Potency, µM (series often up to 46.1 µM), inactives show top-dose activity change, positive = activation, most hits filed as activators | AID 1458; also: % of control where 0% means no effect; nearly all actives have a fitted effect of over 55% in size
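HEK293 cells carry an SMN2 minigene-luciferase reporter in which exon 7 inclusion puts luciferase in frame. Cells were seeded at 2000 cells/well, attached for 10-12 hours, then exposed to compounds for 30-36 hours at 37C before ONE-Glo luminescence.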
Starred values were filed as active, the others as inactive; u = inconclusive; x = no result shown; [ ] = remark or other dose. Calls follow the shape of the dose curve; as a rule, active = well fitted curve in the direction sought with a large enough effect; inconclusive = small, poorly fitted or top-dose-only effect, or another doubt; inactive = no such curve, though single readings can be large; an effect the other way counts as inactive or inconclusive. Potency is read from the fitted curve at half-maximal effect.

SMILES	FLuc counter	ELG1 genotoxic	NPC1 prom act	Rab9 promoter act	SMN2 splice enh
Cc1ccccc1Nc1nnc(SCC(=O)NCc2ccco2)s1	3%	0%	1%	4%	6%
Cc1c(/C(O)=C2/C(=O)C(=O)N(Cc3cccnc3)C2c2ccccn2)cnn1-c1ccccc1 (stereo not drawn)	15µM*	u	-5%	-17%	-19%
COc1cccc2cc(NC(=O)C3CCCCC3)c(=O)oc12	u	u	3.2µM*	1.8µM*	u
CC(CCn1cccn1)NC(=O)c1cc(COc2ccc(F)cc2Cl)on1 (stereo not drawn)	17µM*	1%	-2%	2%	x
COc1cccc(-c2nnc(Nc3nc4c(F)cccc4s3)o2)c1	4.8µM*	11%	2.8µM*	3.2µM*	11µM*
COc1ccc(S(=O)(=O)N2CCOC2CNC(=O)C(=O)NCCc2ccc(S(N)(=O)=O)cc2)cc1 (stereo not drawn)	-10%	-2%	0%	u	x
CCc1cccc(NC(=O)CCN2C(=O)c3ccccc3Sc3ncccc32)c1	-4%	x	x	x	x
COc1cc2c(cc1OC)C(c1ccc(F)cc1)N(c1cccc(C#N)c1)C(=O)C2 (stereo not drawn)	-5%	x	x	x	3%
CC(C)CC(=O)Nc1cccc(C(=O)Nc2ccccc2C(=O)O)c1	15µM*	-1%	-2%	-3%	14%
COc1ccc(OCC(=O)N2CCN(C(=O)c3ccc(OC)cc3)CC2)cc1	-8%	x	x	x	-7%
N#CCCN(Cc1cccnc1)C(=O)c1sc2cc(F)ccc2c1Cl	4%	0%	-3%	-1%	x
CCc1nnc(NS(=O)(=O)c2ccc(Nc3ccc([N+](=O)[O-])c4nonc34)cc2)s1	15µM*	0%	-7%	1%	-16%
CC(C)(C)c1cc(-c2ccccc2)no1	u	-1%	-1%	-7%	x
O=C(O)/C=C/c1cnc2ccccc2c1	u	1%	1%	u	20%
COC(=O)CSc1nc(N)c2c3c(sc2n1)CCCC3	9.5µM*	13%	1%	5%	x
O=C1N=C(N2CCCCC2)S/C1=C\c1cn[nH]c1-c1ccccc1	7.6µM*	-1%	21%	15%	u
CC(=O)C1=C(NC(=O)c2ccc(F)cc2)CC2C1C2(C)C (stereo not drawn)	21µM*	-4%	1%	13%	-16%
CCN(c1ccccc1)S(=O)(=O)c1nnc(NC(=O)C2CCCCC2)s1	2.7µM*	x	x	x	x
CCOC(=O)C1=C(CS(=O)(=O)c2ccc(C)c(C)c2)NC(=O)NC1c1ccccc1OCC (stereo not drawn)	5%	x	x	x	-5%
Brc1c(-c2ccc3c(c2)OCO3)nc2ncccn12	24µM*	u	16%	u	x
O=c1c(Br)c(Br)cnn1-c1ccccc1	5%	-19%	-41%	-51%	-104%
O=C(CNC(=O)c1ccccn1)N=Nc1c(O)[nH]c2ccccc12	15µM*	-1%	0%	11%	x
COc1ccc(NC(=O)Cn2nnc(C(=O)Nc3ccc(F)c(Cl)c3)c2N)cc1	-1%	-1%[9.26 µM]	-4%	-2%	x
COc1cccc2cc(C(=O)Oc3ccccc3)c(=O)oc12	12µM*	2%	-3%	-2%	x
CC(=O)c1ccc(N2C(=O)N(Cc3cc(C)ccc3C)c3ccccc3S2(=O)=O)cc1	4%	x	x	x	x
SMILES	FLuc counter	ELG1 genotoxic	NPC1 prom act	Rab9 promoter act	SMN2 splice enh
O=C(NCCSc1ccccc1)c1cncc(Br)c1	21µM*	15µM*	u	u	u
COc1ccc(S(=O)(=O)N(Cc2nc(-c3ccc(C)cc3)no2)C2CCCCC2)cc1	-3%	x	x	x	-11%
Cc1noc(C)c1CSCC(=O)Oc1ccc(N(C)S(=O)(=O)c2ccc(Cl)cc2)cc1	-1%	-2%	1%	-1%	x
O=C(c1cccs1)c1coc2ccc(O)c(CN3CCOCC3)c12	1%	0%	-3%	4%	7%
CN(C)/C=C1/C(=O)N(c2ccc([N+](=O)[O-])cc2)N=C1c1ccccc1	7.6µM*	u	u	u	10µM*
Nc1nc(-c2ccccc2)c(N=Nc2ccccc2Cl)s1	u	3%	-2%	-2%	-16%
COC(=O)CCCn1nc(NC(=O)COc2ccc(F)cc2)cc1C	0%	-1%	-3%	-1%	x
CCCCCCc1ccc(-c2ncc(N)cn2)cc1	12µM*	u	17%	u	11µM*
OC[C@H]1OC(O)[C@H](O)[C@@H]1O (stereo partly drawn)	-2%	-5%	2%	-5%	x
S=c1nc(COc2ccccc2)[nH]c2ccccc12	24µM*	16%	u	u	x
O=C(O)CN1C(=O)/C(=C/C=C/c2ccccc2)SC1=S	2.7µM*	0%	u	63%	4%
Cc1c(N=Cc2ccc(-c3ccc(Cl)cc3)o2)c(=O)n(-c2ccccc2)n1C	9.5µM*	6%	-4%	4%	-34%
O=C(CSc1nnc(-c2ccco2)o1)c1ccccc1Cl	27µM*	15%	17%	u	22%
COc1cccc(C2=CC(c3cccs3)n3nnnc3N2)c1 (stereo not drawn)	3%	16µM*	-21%	-5%	14%
CCc1ccc(NC(=O)CSc2nc(CSc3ccc(C)cc3)cc(=O)[nH]2)cc1	19µM*	6%	-6%	-3%	x
CCOc1cc(C(=O)Nc2ccc(-c3nc4ccccc4s3)cc2Cl)cc(OCC)c1OCC	13µM*	x	x	x	x
Cc1ccc(OCc2cc(C(=O)N(C)CC3CCOCC3)no2)cc1C	12µM*	u	2.8µM*	3.2µM*	x
O=C(Oc1ccc(-c2csnn2)cc1)C1CC1	17µM*	0%	-6%	0%	x
O=C(Nc1ccccc1C(=O)N/N=C/c1ccc(F)cc1)c1ccccc1Br	6µM*	-1%	7%	7%	-5%
NC(=S)NNC(=O)COc1ccccc1O	0%	-1%	1%	-2%	x
COc1ccc(C2=NN(C(C#N)c3ccc(OC)c(OC)c3)C(c3ccccc3)C2)cc1 (stereo not drawn)	12µM*	5.8µM*	14%	u	95%
CCCCCn1nc(C)c(/C=N\NC(=O)c2cc(C)oc2C)c1C	19µM*	2%	13%	12%	5%
O=C1OC(c2ccc(F)cc2)=N/C1=C\c1ccc(Br)o1	6µM*	0%	-11%	-1%	8%
CCOC(=O)C1=C(C)NC(C)=C(C(=O)OCC)C1c1c(F)c(F)c(F)c(F)c1F	x	x	-27%[46.1 µM]	-31%[46.1 µM]	x
Cc1nc(-c2ccc3c(c2)OCO3)cs1	15µM*	6%	17%	14%	u
Cc1nc2ccc(NC(=O)c3ccco3)cc2nc1C	u	17%	19%	u	24%
Nc1c(C(=O)NCc2ccc3c(c2)OCO3)nnn1Cc1cccc(F)c1	0%	3%	-4%	7%	x

Bioassay records: PubChem BioAssay, National Center for Advancing Translational Sciences (NCATS)
